Data: PubChem BioAssay (NCATS)
Values joined by “and” are separate entries in the source; they are usually repeats but may differ in a detail not shown here. Equal values may be shown once. Inconclusive results are not listed. A call without a number means that no potency is given here. The source holds several records for some structures; these can differ, active in one and inactive in another. Active and inactive are the calls of the source. Unless noted, the call rests on the fitted dose curve; in most records, active means well fitted curve in the direction sought with a large enough effect; inconclusive means small, poorly fitted or top-dose-only effect, or another doubt; inactive means no such curve, though single readings can be large; an effect the other way counts as inactive or inconclusive.

What was measured:
[1] = Quantitative high throughput screen for delayed death inhibitors of the malarial parasite plastid, 48 hour incubation (AID 488752); further: nearly all actives have a fitted effect of over 65% in size; further: potency means the concentration at half of the fitted maximal effect
How it was run: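 Readout is firefly luciferase luminescence from a reporter integrated into the parasite genome, with lower signal taken as inhibited growth. Infected red cells (0.1% parasitemia, 2% hematocrit final) are cultured with compound for one 48 h cycle at 37 C.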

[2] = biological target: Thioredoxin reductase 1, cytoplasmic (Rattus norvegicus) (UniProt O89049); assay: qHTS Assay for Substrates of Mammalian Selenoprotein Thioredoxin Reductase 1 (TrxR1) (AID 488772);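 further: NADPH fluorescence in the first read after selenite addition and not the 8 min delta; series mostly up to about 57 µM; a drop in NADPH fluorescence below the no-compound background marks a TrxR1 substrate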
How it was run: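 Quantitative HTS in Tris-HCl buffer at pH 7.5 with EDTA and Tween-20, using rat TrxR1, 400 uM NADPH and 400 uM selenite (final). A fall in initial NADPH fluorescence relative to background marked substrate behaviour.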

[3] = biological target: Thioredoxin reductase 1, cytoplasmic (Rattus norvegicus) (UniProt O89049); assay: qHTS Assay for Inhibitors of Mammalian Selenoprotein Thioredoxin Reductase 1 (TrxR1) (AID 488773); settings: Potency: inhibition;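 further: drop in NADPH fluorescence over an 8 min run after selenite addition; series mostly up to about 57 µM; nearly all actives have a fitted effect of over 40% in size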
How it was run: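 Steps: enzyme (90 nM) plus NADPH (400 uM final), 5 min at ~22 deg C; compound added, 15 min; selenite (400 uM final) added; fluorescence followed for 8 min. Concentration-response curves derived from the normalized delta values.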

[4] = biological target: M-phase phosphoprotein 8 (Homo sapiens) (UniProt Q99549); assay: qHTS Validation Assay for Inhibitors for MPP8 Chromodomain Interactions with Methylated Histone Tails (AID 488949); further: nearly all actives have a fitted effect of over 55% in size; further: potency means the concentration at half of the fitted maximal effect
How it was run: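 MPP8 (50 nM) was pre-bound to 50 nM biotinylated H3(1-18)K9me3 peptide in PBS pH 7.4 with 0.01% Tween-20. Compounds were then added for 30 min at room temperature, and complex disruption was read by AlphaScreen with streptavidin donor and nickel-chelate acceptor beads.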

[5] = biological target: Chromobox protein homolog 1 (Homo sapiens) (UniProt P83916); assay: qHTS Validation Assay for Inhibitors of HP1-beta Chromodomain Interactions with Methylated Histone Tails (AID 488953); further: nearly all actives have a fitted effect of over 50% in size; further: potency means the concentration at half of the fitted maximal effect
How it was run: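 50 nM HP1-beta + 50 nM biotin-H3(1-18)K9me3, PBS pH 7.4, 0.01% Tween-20, 30 min RT; compound added, 30 min RT; AlphaScreen beads 10 ug/mL final, 30 min dark; luminescence read.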

[6] = biological target: Methanococcus maripaludis chaperonin (MmCpn) (UniProt Q6LX38); assay: High-Throughput Screening for Modulators of Cytosolic Chaperonin Activity: MmCpn Primary Screen (AID 488978);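 further: 50 nM MmCpn enzyme hydrolysing 30 µM ATP at 37 °C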
How it was run: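 MmCpn at 50 nM final was preincubated 5 min at RT with compound. ATP was then added at 30 uM final for 10 min at 37 C. ADP formed was detected by Transcreener HTRF (665/590 nm).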

[7] = biological target: Transient receptor potential cation channel subfamily V member 1 (Homo sapiens) (UniProt Q8NER1); assay: HTS Assay for Compounds that Act as Enhancers of the Vanilloid Receptor 1 (AID 488979)
How it was run: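 Calcium influx kinetics via Fluo-8 (480/520 nm) in TRPV1-expressing cells, 2000/well cultured overnight at 35.5C. Compound-alone read 3 min (agonist phase), followed by EC20 capsaicin challenge for 2 min (enhancer phase).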

[8] = biological target: Thyrotropin receptor (Homo sapiens) (UniProt P16473); assay: qHTS Assay for Antagonists of the Thyroid Stimulating Hormone Receptor (AID 488980); further: series mostly up to about 58 µM
How it was run: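 TSHR-transfected HEK293 cells (2000/well) in HEPES-buffered HBSS with 70 uM RO 20-1724 were stimulated with 4 nM TSH (EC80, final) in the presence of compound. cAMP was measured by HTRF competition after lysis and 30 min at RT.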

[9] = biological target: D(1A) dopamine receptor (Homo sapiens) (UniProt P21728); assay: HTS Assay for Allosteric Agonists of the Human D1 Dopamine Receptor: Primary Screen for Agonists (AID 488981)
How it was run: (§1)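 Calcium flux in an inducible, force-coupled HEK293 Trex D1 line (overnight at 30 C): agonist mode is the 180 s kinetic read after compound; potentiator mode is the following 180 s read after dopamine at EC20.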

[10] = biological target: D(1A) dopamine receptor (Homo sapiens) (UniProt P21728); assay: HTS Assay for Allosteric Agonists of the Human D1 Dopamine Receptor: Primary Screen for Antagonists (AID 488983);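 further: calcium flux response to an EC80 dopamine challenge measured with no-wash dye; nearly all actives have a fitted effect of over 65% in size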; further: potency means the concentration at half of the fitted maximal effect
How it was run: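 Cells are induced with tetracycline and incubated overnight at 30 C, then loaded with calcium dye for 30 to 90 minutes at room temperature. Compound addition is followed by a 180 s read, then an EC80 dopamine addition and another 180 s read.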

[11] = Validation screen for small molecules that induce genotoxicity in human embryonic kidney (HEK293T) cells expressing luciferase-tagged ELG1 (AID 493106); further: potency means the concentration at half of the fitted maximal effect
How it was run: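 Luminescence from an ELG1-luciferase fusion serves as the read-out, rising when genetic stress elevates ELG1 protein. HEK293T reporter cells (2,000 per well) received 23 nL compound, incubated 16 hr at 37 °C, then ONE-Glo for 30 min at room temperature.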

[12] = qHTS for Inhibitors of Cell Surface uPA Generation: Validation Assay (AID 493164)
How it was run: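 RAW 264.7 cells (4000/well) were plated overnight, then exposed for 18 h at 37 C, 5% CO2 to compounds in a 7-point 1:5 titration (2.45 nM–38.3 uM final). Intracellular ATP was read by ATP-Lite luminescence.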

[13] = biological target: Galactokinase (Homo sapiens) (UniProt P51570); assay: qHTS Validation Assay for Inhibitors of Human Galactokinase (GALK) (AID 493189)
How it was run: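 GALK (5 nM) with 35 uM ATP and 100 uM galactose in HEPES pH 8.0 with MgCl2, NaCl, DTT and BSA. Reaction ran 1 h at room temperature. Residual ATP read by Kinase-Glo Plus luminescence.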

[14] = biological target: D(1A) dopamine receptor (Homo sapiens) (UniProt P21728); assay: HTS Assay for Allosteric Agonists of the Human D1 Dopamine Receptor: Primary Screen for Potentiators (AID 488982)
How it was run: as §1

[15] = biological target: ATPase family AAA domain-containing protein 5 (Homo sapiens) (UniProt Q96QE3); assay: Validation screen for small molecules that inhibit ELG1-dependent DNA repair in human embryonic kidney (HEK293T) cells expressing luciferase-tagged ELG1 (AID 493107); further: nearly all actives have a fitted effect of over 70% in size; further: potency means the concentration at half of the fitted maximal effect
How it was run: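 Luminescence from ONE-Glo, developed 30 min at room temperature, served as read-out of ELG1-luciferase levels. Beforehand, reporter HEK293T cells received 5-fluorouridine plus test compound for 16 hr at 37 °C.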

[16] = biological target: Thyrotropin-releasing hormone receptor (Homo sapiens) (UniProt P34981); assay: qHTS for Small Molecule Agonists and Allosteric Enhancers of Human TRH Receptor: Validation Screen for Agonists (AID 493127;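 active means calcium activation more than 3 SD above the typical response in the agonist read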;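 further: intracellular calcium rise by fluo-8 fluorescence before TRH EC20 addition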); settings: TRH receptor agonist cell assay; at 2 µM; stronger effect = higher value
How it was run: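 Cells 2000/well, 10% FCS, 18 h 33.5C/5% CO2 → fluo-8 Ca dye, RT 30 min–1.5 h → FDSS baseline 10 × 1 s → compound added → 230 cycles (1 s/cycle) agonist mode. TRH controls.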

[17] = Nrf2 qHTS screen for inhibitors: Validation (AID 493153; active means well fitted inhibition curve with a large enough effect in the main read-out, with a control signal flat, not every such curve was filed as active; further: potency means the concentration at half of the fitted maximal effect); settings: Potency: luciferase luminescence; viability change: measured here: cytotoxicity max response
How it was run: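 Luminescence from an ARE-firefly luciferase reporter in A549 cells gives Nrf2 inhibition; an earlier CellTiter-Fluor fluorescent read flags cytotoxicity. Cells in 5% FBS OPTI-MEM received compound dilution series for 18-24 h at 37°C.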

[18] = biological target: Flap endonuclease 1 (Homo sapiens) (UniProt P39748); assay: qHTS Validation Assay for the Inhibitors of Human Flap endonuclease 1 (FEN1) (AID 488816); further: potency means the concentration at half of the fitted maximal effect
How it was run: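 Readings taken at 0 and 15 min after starting the reaction with 50 nM (final) substrate supplied the signal. Compounds had first sat with 10 nM FEN1 reagent for 15 min at room temperature. Values come from Hill-equation concentration-response fits.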

Chain of Thyrotropin-releasing hormone receptor (Homo sapiens) (P34981 whole entry, looked up): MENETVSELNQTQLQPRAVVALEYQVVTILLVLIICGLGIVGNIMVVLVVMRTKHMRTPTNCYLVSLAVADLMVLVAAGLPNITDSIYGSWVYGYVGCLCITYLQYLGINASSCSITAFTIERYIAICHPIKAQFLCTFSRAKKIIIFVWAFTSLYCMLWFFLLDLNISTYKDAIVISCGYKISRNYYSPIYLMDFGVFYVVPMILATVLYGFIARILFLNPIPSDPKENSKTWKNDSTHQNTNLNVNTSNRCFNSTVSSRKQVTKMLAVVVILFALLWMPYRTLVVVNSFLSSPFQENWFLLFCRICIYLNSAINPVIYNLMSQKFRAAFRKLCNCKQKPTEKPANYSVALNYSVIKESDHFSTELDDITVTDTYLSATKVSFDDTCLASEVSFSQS
Chain of Methanococcus maripaludis chaperonin (MmCpn) (Q6LX38 1-543): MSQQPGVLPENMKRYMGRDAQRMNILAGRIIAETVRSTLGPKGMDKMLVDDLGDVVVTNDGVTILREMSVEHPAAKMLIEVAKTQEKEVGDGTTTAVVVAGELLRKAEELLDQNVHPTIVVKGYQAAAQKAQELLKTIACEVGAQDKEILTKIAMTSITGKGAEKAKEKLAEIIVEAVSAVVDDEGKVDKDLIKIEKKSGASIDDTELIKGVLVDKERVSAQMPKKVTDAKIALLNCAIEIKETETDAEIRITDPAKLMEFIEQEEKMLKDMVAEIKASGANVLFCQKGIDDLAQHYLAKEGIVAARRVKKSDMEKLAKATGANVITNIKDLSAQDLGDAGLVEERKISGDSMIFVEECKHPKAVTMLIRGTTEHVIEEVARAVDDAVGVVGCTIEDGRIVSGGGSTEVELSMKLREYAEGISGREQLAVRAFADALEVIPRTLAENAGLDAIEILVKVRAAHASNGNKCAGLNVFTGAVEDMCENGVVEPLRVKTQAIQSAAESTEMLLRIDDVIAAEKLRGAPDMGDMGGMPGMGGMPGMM
Chain of Flap endonuclease 1 (Homo sapiens) (P39748 whole entry, looked up): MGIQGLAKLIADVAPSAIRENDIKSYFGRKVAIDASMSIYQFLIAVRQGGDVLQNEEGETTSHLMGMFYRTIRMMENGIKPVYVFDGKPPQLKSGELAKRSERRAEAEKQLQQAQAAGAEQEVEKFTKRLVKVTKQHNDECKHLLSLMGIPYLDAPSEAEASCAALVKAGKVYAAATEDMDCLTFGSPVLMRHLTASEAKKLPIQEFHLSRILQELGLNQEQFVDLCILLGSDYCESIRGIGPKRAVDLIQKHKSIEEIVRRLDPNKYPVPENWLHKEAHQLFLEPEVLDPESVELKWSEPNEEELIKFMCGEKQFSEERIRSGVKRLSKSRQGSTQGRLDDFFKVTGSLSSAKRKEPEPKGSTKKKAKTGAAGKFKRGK
Chain of Transient receptor potential cation channel subfamily V member 1 (Homo sapiens) (Q8NER1 whole entry, looked up): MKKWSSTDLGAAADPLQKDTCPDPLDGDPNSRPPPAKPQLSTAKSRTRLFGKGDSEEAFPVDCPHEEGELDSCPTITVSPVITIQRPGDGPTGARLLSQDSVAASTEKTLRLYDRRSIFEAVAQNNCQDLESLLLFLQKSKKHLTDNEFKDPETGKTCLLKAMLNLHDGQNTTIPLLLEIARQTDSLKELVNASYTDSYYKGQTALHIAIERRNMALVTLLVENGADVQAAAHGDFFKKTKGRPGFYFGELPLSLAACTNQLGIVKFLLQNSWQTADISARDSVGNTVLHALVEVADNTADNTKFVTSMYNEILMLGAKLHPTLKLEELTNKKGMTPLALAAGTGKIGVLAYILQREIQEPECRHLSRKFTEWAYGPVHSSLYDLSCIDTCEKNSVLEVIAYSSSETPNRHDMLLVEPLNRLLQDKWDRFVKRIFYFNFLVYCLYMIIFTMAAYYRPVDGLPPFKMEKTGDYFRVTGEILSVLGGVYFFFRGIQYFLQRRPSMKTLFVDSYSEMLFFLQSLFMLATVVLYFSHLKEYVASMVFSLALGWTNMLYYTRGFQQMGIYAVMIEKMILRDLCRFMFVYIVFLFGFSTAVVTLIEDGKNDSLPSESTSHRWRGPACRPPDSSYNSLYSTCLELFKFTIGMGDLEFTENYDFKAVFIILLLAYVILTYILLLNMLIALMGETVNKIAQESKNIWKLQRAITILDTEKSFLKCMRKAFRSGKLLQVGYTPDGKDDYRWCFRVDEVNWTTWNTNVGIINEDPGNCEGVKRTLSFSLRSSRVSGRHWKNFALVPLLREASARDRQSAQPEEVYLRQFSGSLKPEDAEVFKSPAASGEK
Chain of ATPase family AAA domain-containing protein 5 (Homo sapiens) (Q96QE3 whole entry, looked up, the tested form may be a part): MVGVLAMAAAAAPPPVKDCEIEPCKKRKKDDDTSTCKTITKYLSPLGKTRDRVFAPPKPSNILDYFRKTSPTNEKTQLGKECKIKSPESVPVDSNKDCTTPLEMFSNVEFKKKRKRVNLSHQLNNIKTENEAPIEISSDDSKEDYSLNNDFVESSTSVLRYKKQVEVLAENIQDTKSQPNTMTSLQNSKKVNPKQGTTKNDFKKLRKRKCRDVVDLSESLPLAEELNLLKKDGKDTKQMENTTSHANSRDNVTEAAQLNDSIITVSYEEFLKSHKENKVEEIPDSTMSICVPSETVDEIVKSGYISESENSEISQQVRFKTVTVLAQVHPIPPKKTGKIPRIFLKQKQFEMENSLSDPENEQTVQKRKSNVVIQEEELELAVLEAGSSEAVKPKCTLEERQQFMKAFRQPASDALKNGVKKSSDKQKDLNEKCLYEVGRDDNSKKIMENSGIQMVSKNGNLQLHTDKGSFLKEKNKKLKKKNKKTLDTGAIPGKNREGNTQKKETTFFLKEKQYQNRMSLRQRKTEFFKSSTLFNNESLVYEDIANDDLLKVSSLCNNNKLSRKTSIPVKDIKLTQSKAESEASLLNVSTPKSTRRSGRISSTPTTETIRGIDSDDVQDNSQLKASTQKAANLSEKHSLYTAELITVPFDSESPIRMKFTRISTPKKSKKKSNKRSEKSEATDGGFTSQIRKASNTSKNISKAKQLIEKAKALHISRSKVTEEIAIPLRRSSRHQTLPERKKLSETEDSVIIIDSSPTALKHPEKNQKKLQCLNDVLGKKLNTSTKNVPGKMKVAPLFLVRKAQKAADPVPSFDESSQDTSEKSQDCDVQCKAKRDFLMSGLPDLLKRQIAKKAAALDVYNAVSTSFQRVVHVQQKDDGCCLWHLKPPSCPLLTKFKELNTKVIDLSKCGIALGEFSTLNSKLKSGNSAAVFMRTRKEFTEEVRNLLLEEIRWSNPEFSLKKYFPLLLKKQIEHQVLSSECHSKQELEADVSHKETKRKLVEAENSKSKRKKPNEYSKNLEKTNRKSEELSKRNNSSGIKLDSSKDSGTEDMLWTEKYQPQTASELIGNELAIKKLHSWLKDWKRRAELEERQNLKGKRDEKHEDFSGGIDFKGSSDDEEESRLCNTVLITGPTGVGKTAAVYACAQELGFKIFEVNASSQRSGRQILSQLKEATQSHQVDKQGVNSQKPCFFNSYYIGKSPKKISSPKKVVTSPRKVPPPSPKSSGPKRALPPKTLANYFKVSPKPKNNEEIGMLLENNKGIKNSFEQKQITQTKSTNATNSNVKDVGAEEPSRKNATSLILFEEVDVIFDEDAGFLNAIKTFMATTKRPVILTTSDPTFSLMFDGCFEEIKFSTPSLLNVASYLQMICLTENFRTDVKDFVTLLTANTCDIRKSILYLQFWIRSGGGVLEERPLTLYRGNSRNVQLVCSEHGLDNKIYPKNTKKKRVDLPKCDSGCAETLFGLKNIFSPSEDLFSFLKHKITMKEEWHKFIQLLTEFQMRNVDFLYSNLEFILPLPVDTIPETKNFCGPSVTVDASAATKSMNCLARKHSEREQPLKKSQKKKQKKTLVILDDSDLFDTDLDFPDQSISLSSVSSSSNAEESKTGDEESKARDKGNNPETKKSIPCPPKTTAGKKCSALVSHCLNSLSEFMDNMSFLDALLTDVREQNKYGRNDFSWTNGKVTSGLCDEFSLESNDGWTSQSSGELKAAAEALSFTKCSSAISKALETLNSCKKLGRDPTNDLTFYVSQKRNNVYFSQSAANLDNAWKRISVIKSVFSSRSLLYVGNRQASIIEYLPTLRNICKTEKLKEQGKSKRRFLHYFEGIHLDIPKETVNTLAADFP
Chain of Thyrotropin receptor (Homo sapiens) (P16473 whole entry, looked up): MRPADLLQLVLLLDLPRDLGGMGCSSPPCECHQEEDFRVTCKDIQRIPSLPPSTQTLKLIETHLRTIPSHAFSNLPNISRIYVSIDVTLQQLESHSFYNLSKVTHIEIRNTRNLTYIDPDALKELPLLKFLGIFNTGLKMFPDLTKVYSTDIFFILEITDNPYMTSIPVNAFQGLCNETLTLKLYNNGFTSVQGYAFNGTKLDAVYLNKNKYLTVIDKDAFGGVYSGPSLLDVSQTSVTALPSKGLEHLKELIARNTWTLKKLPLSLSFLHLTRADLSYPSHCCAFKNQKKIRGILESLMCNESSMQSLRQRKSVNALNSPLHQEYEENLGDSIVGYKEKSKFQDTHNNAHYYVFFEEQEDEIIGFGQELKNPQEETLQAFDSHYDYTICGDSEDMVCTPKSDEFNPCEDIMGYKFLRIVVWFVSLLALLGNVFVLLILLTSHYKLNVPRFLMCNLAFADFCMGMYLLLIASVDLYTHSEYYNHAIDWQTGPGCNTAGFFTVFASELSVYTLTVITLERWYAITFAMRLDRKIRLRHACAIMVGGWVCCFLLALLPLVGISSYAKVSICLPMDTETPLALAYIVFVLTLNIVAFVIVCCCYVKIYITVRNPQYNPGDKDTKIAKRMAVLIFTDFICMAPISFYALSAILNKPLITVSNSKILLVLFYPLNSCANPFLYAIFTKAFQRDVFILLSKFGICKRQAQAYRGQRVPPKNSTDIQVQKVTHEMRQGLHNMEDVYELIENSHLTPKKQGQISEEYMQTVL
Chain of Chromobox protein homolog 1 (Homo sapiens) (P83916 whole entry, looked up): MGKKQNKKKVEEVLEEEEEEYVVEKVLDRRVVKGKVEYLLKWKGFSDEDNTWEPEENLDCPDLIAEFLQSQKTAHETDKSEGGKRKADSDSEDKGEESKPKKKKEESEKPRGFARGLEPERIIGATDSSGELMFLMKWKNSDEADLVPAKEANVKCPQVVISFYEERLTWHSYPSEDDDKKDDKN

SMILES | Potency [1] | Potency [2] | Potency [3] | Potency [4] | Potency [5] | outcome [6] | outcome [7] | outcome [8] | Potency [9] | Potency [10] | Potency [11] | outcome [12] | Potency [13] | Potency [14] | Potency [15] | activation [16] | Potency [17] | viability change [17] [%] | Potency [18]
Cn1c(=O)c2[nH]c(-c3ccccc3)nc2n(C)c1=O | inactive | inactive | inactive | inactive | inactive | inactive | inactive | inactive | inactive | inactive | inactive | inactive | inactive |  |  |  |  |  | 
Cc1ccc(C(=O)O[C@H](C(=O)O)[C@@H](OC(=O)c2ccc(C)cc2)C(=O)O)cc1 (tested in a mixture with another compound) | inactive | inactive | inactive | inactive | inactive | inactive | inactive |  |  | inactive | inactive | inactive | inactive | inactive | inactive | 1.25% (inactive) | inactive | -3.95 | 
O=C(O)CC[C@@H](C(=O)O)N1C(=O)c2ccccc2C1=O | inactive | inactive | inactive | inactive |  | inactive | inactive | inactive |  | inactive | inactive | inactive | inactive |  | inactive |  | inactive | 9.01 | 
CCCCCC(O)c1cccc(OCc2ccc3ccccc3n2)c1 (stereo not given) | inactive | inactive | inactive | inactive | inactive | inactive | inactive | inactive |  | inactive | inactive | inactive | inactive | inactive | inactive |  |  |  | 
Oc1ccc(C2CNCc3sccc32)cc1O (stereo not given) | inactive | inactive |  | inactive | inactive | inactive | inactive | inactive |  | 199 nM (active) | inactive | inactive | inactive | inactive | inactive | 1.75% (inactive) | inactive | -11.4 | 
COc1ccccc1N1CCN(CCCCNS(=O)(=O)c2cccc3c(N(C)C)cccc23)CC1 | inactive | inactive | inactive | inactive |  | inactive | inactive | inactive | inactive | 2000 nM (active) | inactive | inactive | inactive | inactive |  | -3.25% (inactive) |  |  | 
Cc1ccc(O)c(N=Nc2ccccc2)n1 | inactive | inactive |  | 39.8 µM (active) and inactive | 44700 nM (active) | inactive | inactive | inactive | inactive | inactive | 2590 nM (active) | inactive |  |  |  | 0.875% (inactive) | inactive | 0.002 | inactive
CC1(C)CCC=[N+]1[O-] | inactive | inactive | inactive | inactive | inactive |  | inactive | inactive | inactive | inactive | inactive | inactive | inactive | inactive |  | 1.19% (inactive) | inactive | -0.162 | 
CN(C)c1nc2c(Br)c(Br)c(Br)c(Br)c2[nH]1 | inactive | inactive |  | inactive | inactive | inactive | inactive | inactive | inactive | inactive | inactive | inactive | inactive | inactive | 1460 nM (active) | 5.88% (inactive) | 16400 nM (active) | -13.2 | 
CC(=O)SCC[N+](C)(C)C | inactive | inactive | inactive | inactive | inactive | inactive | inactive | inactive | inactive | inactive | inactive | inactive | inactive | inactive | inactive |  | inactive | -2.78 | 
O=C(O)c1cc(=O)c2c(Cl)cc(Cl)cc2[nH]1 | inactive | inactive |  | inactive | inactive | inactive | inactive | inactive | inactive | inactive | inactive | inactive | inactive | inactive |  |  | inactive | -1.84 | inactive
CC12C(=O)OC(=O)C1(C)C1CCC2O1 (stereo not given) | 4150 nM (active) | inactive | inactive | inactive | inactive | inactive | inactive |  | inactive | inactive | 2910 nM (active) | inactive | inactive |  | 14600 nM (active) | -0.25% (inactive) |  |  | 
COc1cc2c(CCNC(C)=O)c[nH]c2cc1Cl | inactive | inactive | inactive | inactive | inactive | inactive | inactive | inactive | inactive | inactive | inactive | inactive | inactive | inactive |  |  | inactive | 2.33 | 
NCCCS(=O)(=O)O | inactive | inactive |  | inactive | inactive |  | inactive | inactive | inactive | inactive |  | inactive | inactive | inactive | inactive |  | inactive | -7.16 | inactive
N#C/C(=C\c1ccc(O)c(O)c1)C(=O)c1ccc(O)c(O)c1 | inactive | inactive |  | 1.41 µM (active) and 2.99 µM (active) | 501 nM (active) | inactive | inactive | inactive | inactive | inactive | inactive |  | inactive |  |  | -0.562% (inactive) | inactive | -19.7 | 752 nM (active)
O=C(O)CC1CCCc2ccccc2C1O (stereo not given) | inactive |  | inactive | inactive |  | inactive | inactive | inactive | inactive | inactive | inactive | inactive | inactive | inactive | inactive | 0.625% (inactive) | inactive | 2.15 | inactive
O=C(Nc1cccc(C(=O)Nc2ccc(S(=O)(=O)O)c3cc(S(=O)(=O)O)cc(S(=O)(=O)O)c23)c1)Nc1cccc(C(=O)Nc2ccc(S(=O)(=O)O)c3cc(S(=O)(=O)O)cc(S(=O)(=O)O)c23)c1 | inactive | inactive |  | 31.6 µM (active) and 9.47 µM (active) | 20000 nM (active) | inactive | inactive | inactive | inactive |  | inactive | inactive | inactive |  |  | 0.875% (inactive) | inactive | -3.71 | 1890 nM (active)
